Results taken from PubChem BioAssay AID651692 (Broad Institute, 2012).
Results with a measured potency or affinity are listed apart. Calls of active or inactive are those of the source.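 The calls were made as follows: active = fitted half-maximal concentration for loss of cell signal no higher than twice the top valid tested concentration; inconclusive = flat curve at 30 to 70% inhibition, or poor fit; inactive = flat within 30%, signal rise, or potency above limit.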

Assay: cytotoxicity toward MDA-MB-231 breast cancer cells – cell-based, CellTiter-Glo luminescence, cherry-pick, cytotoxicity control for RAD54 inhibitor project, dose response (AID 651692);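 also: more negative values mean stronger loss of viable cell signal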
Settings: MDA-MB-231 viability, 24 h; series mostly up to 26 µM

Structure (SMILES) | outcome
CCN(CC)CCN(C(=O)C1=COCCO1)c1nc2c(OC)ccc(OC)c2s1 | inactive
CN(C)CCCNc1ncnc2sc(-c3ccccc3)cc12 | inactive
c1ccc(-c2nc(NCCCn3ccnc3)c3oc4ccccc4c3n2)cc1 | inactive
CCN(CC)CCNc1nc2cc(OC)c(OC)cc2c2nc(-c3ccccc3)nn12 | inactive
CCN1CCN(c2cc(C)c3cc(NC(=S)NCCCN4CCc5ccccc5C4)ccc3n2)CC1 | inactive
Cc1cc(C)c2nc(C)cc(Nc3ccc(C(=O)NCCO)cc3)c2c1 | inactive
Oc1ccc(CCNc2c3ccccc3nc3ccccc23)cc1O | inactive
CCOC(=O)c1c(CN2CCCCC2)n(C)c2cc(Br)c(OC)cc12 | inactive
O=C(Nc1ccc(Nc2ccncc2)cc1)c1ccc(Nc2ccnc3ccc([N+](=O)[O-])cc23)cc1 | inactive
CCN1CCN(C(=S)Nc2ccc3nc(N4CCN(C)CC4)cc(C)c3c2)CC1 | inactive
CCN(CC)CCn1c2ccc(F)cc2c2nc(C)sc21 | inactive
Cc1ccc(-c2nc(NCCCN(C)C)c3ccccc3n2)cc1 | inactive
COCCCNCCC(CCC(C)C)c1ccc2c(c1)OCO2 (centres undefined) | inactive
COc1ccccc1C1=NOC(Cn2c(NCCCO)nc3c2c(=O)n(C)c(=O)n3C)C1 (centres undefined) | inactive
Cc1[nH]ccc2c1[nH]c1cc(=O)ccc12 | inactive
CN(C)CCc1cc2c(c3c1ccc1ccccc13)OCO2 | inactive
Cc1cc(C)c2c(c1)c1nnc(SCCN3CCCCC3)nc1n2C | inactive
O=C(CN1CCCCC1)n1c2ccccc2c2ccccc21 | inactive
CCOC(=O)c1cnc2c(ccc3ccccc32)c1NCCCN(C)C | inactive
